Assay results: the supplement of paper PMC3334620
In all, about 33,000 sequences were measured (“E-score (-0.5 to 0.5)”: median about -0.021, highest 2% from about 0.32 on). Many of the other results were omitted from the sample, so the highest values are more common in it than they were.

Biological target: T1, Zap1 (UniProt P47043)
T1 sequence: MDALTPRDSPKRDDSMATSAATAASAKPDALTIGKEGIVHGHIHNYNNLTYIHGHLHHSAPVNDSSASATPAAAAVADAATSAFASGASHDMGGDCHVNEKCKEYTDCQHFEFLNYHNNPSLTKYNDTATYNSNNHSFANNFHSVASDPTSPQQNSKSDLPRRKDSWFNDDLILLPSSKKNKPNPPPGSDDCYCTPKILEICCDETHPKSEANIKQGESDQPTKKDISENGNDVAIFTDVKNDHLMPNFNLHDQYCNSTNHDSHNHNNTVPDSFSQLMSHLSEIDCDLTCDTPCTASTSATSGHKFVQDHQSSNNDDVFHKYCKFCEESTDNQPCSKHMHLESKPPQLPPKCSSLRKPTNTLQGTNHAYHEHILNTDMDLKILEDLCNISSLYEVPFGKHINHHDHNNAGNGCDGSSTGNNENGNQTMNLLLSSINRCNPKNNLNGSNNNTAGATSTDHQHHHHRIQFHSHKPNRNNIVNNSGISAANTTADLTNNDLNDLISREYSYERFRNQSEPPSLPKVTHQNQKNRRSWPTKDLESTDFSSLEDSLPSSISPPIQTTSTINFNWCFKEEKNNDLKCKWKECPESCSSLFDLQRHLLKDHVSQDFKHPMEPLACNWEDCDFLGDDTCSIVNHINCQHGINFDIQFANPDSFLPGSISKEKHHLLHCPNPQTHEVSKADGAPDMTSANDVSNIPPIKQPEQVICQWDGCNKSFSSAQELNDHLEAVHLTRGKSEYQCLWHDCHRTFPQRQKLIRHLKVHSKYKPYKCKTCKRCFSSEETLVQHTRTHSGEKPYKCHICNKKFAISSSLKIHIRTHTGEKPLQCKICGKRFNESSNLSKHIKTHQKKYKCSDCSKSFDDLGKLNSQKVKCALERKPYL
Experiment: PBM E-score (8-mer binding enrichment) (E-score (-0.5 to 0.5)); higher = stronger / more preferred TF binding
Conditions: protein concentration: 200 nM; construct: GST-full length
Procedure: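 Universal 'all 10-mer' protein binding microarrays (Agilent AMADID 015681) probed with GST-tagged S. cerevisiae TFs (full-length or DBD) made by in vitro transcription/translation (PURExpress), about 100-200 nM. Bound TF was detected with fluorescent anti-GST. Each ungapped 8-mer (which stands for itself and its reverse complement) is scored by the PBM enrichment score (E-score), a modified Wilcoxon-Mann-Whitney statistic from -0.5 to +0.5, computed with the Universal PBM Analysis Suite. Scale: above 0.35 generally sequence-specific binding.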

Sequence	PBM E-score
AGAGTCAT	-0.0584
CAGGCGAC	-0.117
TACCCCCA	0.054
CAACCCCG	0.211
ACCCTATC	0.276
ATAACCCG	0.442
GATAGAGC	-0.0954
TCCTTGAA	0.158
GATTCTTA	0.177
AACCACAT	0.234
GAAACCGC	0.15
AGGGTATA	0.407
CCGCGCGA	0.124
TGGATTAA	0.0758
CGGTACCA	0.303
ACCTTTAA	0.383
GCGCCTAA	0.0328
CAAGGCGC	-0.141
CTGTGGAA	-0.0936
CGTGGAGA	-0.239
GGGTACCC	0.469
AACTACCG	0.179
ACAATACC	0.252
TTAATGAA	0.187
AGGGTCCA	0.214

Sequence	PBM E-score
CAACCCGC	0.251
ACGGTAAT	0.139
ATTCACTC	-0.105
CATGGTGA	0.0149
ATAACATA	0.146
GGTACCAA	0.337
ATTATACA	0.0605
CCAAGCCA	-0.122
AACGCTTC	-0.128
CGGTTAAC	0.232
TACCCTCA	0.312
AACCGCGC	0.24
CCTAGGCC	-0.0276
CCCCTGAA	0.127
ACGGGTCG	0.116
GACTCTCC	-0.236
GCGGGTTA	0.366
ACCCTTCC	0.281
GCTTACCA	0.0792
GACCCATA	0.259
CAGTACCC	0.313
GAGCTATA	-0.233
CCACAAGG	0.33
CAGAAGCC	-0.173
AACGAGAG	-0.138

Sequence	PBM E-score
GCAACCCC	0.342
CATCTTTC	-0.0278
AACCAAAA	0.364
AACTGTCT	-0.105
ATGACCCG	0.269
CCTTAAAC	0.143
AAGGTCAG	0.32
AAATGGCT	0.00044
ACCCTATG	0.368
TACCCTAA	0.435
AGGCTGTC	-0.202
AGGTTGTA	0.338
TCTAGGCA	-0.0489
CGGGGTTA	0.474
AAGAGCTA	-0.0268
AGCCTACT	-0.212
CGCCGCGC	-0.0986
ACGGTACC	0.399
GCCCTTTA	-0.0495
GCATAAGC	-0.0977
AGCGTCTA	-0.214
CCAGTTAG	0.00998
CCTGTTGC	0.0211
CCCCGGTA	0.153
CGTTAAAA	0.0117

Sequence	PBM E-score
AATCTCGC	-0.0495
ATCTTAAC	0.142
AACCGGTA	0.0841
AACAGCAA	-0.0172
ATGGTTGG	-0.0414
GTACTGAC	0.0986
GACCTTAA	0.324
AGCTTGGG	-0.06
AACAGGGA	0.044
AGTCACGA	0.0207
GCCTTACC	0.0234
GGAACCCA	0.171
CAGTTAAG	0.0515
ATTAATAG	0.195
GTTAACCA	0.338
CCACAAAG	0.34
GTATAGCA	-0.104
ACCTTTTG	0.364
CCACCCAC	0.263
AGGGGTCC	0.0654
TACCTCCA	0.303
AACAGGGT	0.348
CGTGGTTC	0.185
ACCCACCT	0.213
CCAACCAC	0.256

Sequence	PBM E-score
TAGTACCA	0.163
GGGTACAA	0.345
ACTAACCA	0.282
ACGGTGAC	-0.0408
GAAAGGTC	0.294
GATTCTAA	-0.0858
CGTAACAA	0.201
ACAGAGTA	-0.0251
CGTAATCA	0.196
CTCCAGAC	-0.165
ATTAATAA	0.21
CCCCAGTA	-0.0431
GTGGGTGA	0.0723
CCTCAGAA	-0.0154
GAAGGTTA	0.437
CTGTAAAC	0.16
GTACACAA	0.12
AACCCATT	0.276
CGAAGTCG	0.0486
GTAGGGTA	0.429
CACCCACC	0.194
CTTAGGGC	0.0876
ACCGTAAG	0.101
GAGGTAAA	0.199
CAATGTTC	-0.213

Sequence	PBM E-score
AGGTAACC	0.441
AGGTTAAG	0.383
ATACCTCA	0.223
AGAGGCCG	-0.144
GAACCATA	0.206
GACCCTAC	0.311
AGCAAGCA	-0.167
ATGGTAAG	-0.124
CTACCTTA	0.327
ACCTCTCA	0.344
CAACCTTG	0.332
CAAGACTC	-0.0977
CGGTACCC	0.414
GAAGGTAA	0.319
ACACCCCA	0.0819
GTTATTTA	0.325
CTCCTTTC	-0.0488
ACCCTGGC	0.183
AAGAGGGA	-0.199
AGTAACAA	0.161
ATTCGACC	0.0544
ATTACCTG	0.149
GACCACAA	0.185
ACTCACCC	-0.0932
AATGACGT	-0.0682

Sequence	PBM E-score
ACCCTGAG	0.378
AGGGTATG	0.395
CCTCTCGC	-0.108
GTAACCGA	0.346
ACACCCTG	0.21
CGTGATGA	-0.0344
AGTGGTTC	0.129
CACCTGTA	-0.0421
GAGTTCGA	0.0349
CCCTTTAG	0.127
ACTGAATC	-0.0382
AATCAAAG	0.0185
TCCCTAGA	-0.0192
AACCTGAT	0.177
TACCACAA	0.359
GTCCCTAA	0.109
CATCAGCG	-0.182
TACCTATA	0.337
CGCTTTAG	-0.136
ACTTTAGA	0.0114
AATTCACC	0.0819
AGCCTGAG	-0.0458
CGACTGGA	-0.193
GCATAACA	0.0518
GTAAAAGA	0.0206

Sequence	PBM E-score
TACCCCGA	0.34
CCCTACAC	0.0286
CGCCTTCA	-0.26
AATGGTTG	0.254
GGCCCTAC	0.0088
AGAAGCCA	-0.0472
AACTGGCG	-0.0757
CTTTGCGC	-0.0424
AACGGGTA	0.375
ACAGGGTA	0.366
AAAATAAC	0.21
CGCTATAG	-0.238
CGAGTAAG	0.119
ATGGTTGC	0.0738
TGTCACAA	0.0989
AAGGTTCC	0.317
ACATACGA	0.0717
AAGTAACA	-0.0158
CCTTTAAC	0.352
CAAGGGTA	0.398
AAAAGGTA	0.405
CAGCTCAA	-0.0501
ATACCCCC	0.221
CTTGGTTA	0.334
CAGGTACC	0.415

Sequence	PBM E-score
AGTTAACA	0.117
AGGGGGTA	0.0442
AGATCAGA	-0.0903
AGAACCCG	0.223
ACAACCGG	0.194
ACATAACG	0.0512
CGGAACTA	0.141
ATTTAACC	0.418
CTAACCCC	0.178
GTAGGTTA	0.39
ACGGATGG	-0.0981
GATAACGC	-0.11
CCGGCGCC	-0.114
GCCCGCGC	-0.0387
CTCGTCAC	0.099
GGCTCAGA	-0.101
CCTAGAGA	-0.0434
GGATAGAA	0.0515
CATCCAGC	-0.108
ACATTCAG	-0.0921
TCTACACA	0.0487
CGATACCC	0.275
AGACCTCA	0.0826
AACCCATA	0.391
CGAGGTTA	0.455

Sequence	PBM E-score
CCGGGTCA	0.316
ATACCCGC	0.314
GCATGACC	0.234
GCTATCGA	-0.0297
ACCTTTCC	0.107
CTAACCAA	0.262
AGGGGCTG	-0.0614
AGACGCTA	-0.167
ACCTACTA	0.113
GTATTCAA	0.123
AGGGTGAC	0.415
AGAAGCTA	-0.265
AGGGTGGC	0.293
GCCCTACC	0.0168
CGGGTTGC	0.18
CTCACATC	-0.0546
CTACCTAG	0.104
ACCGTTAA	0.256
AACAACAC	0.151
CGCGGTTC	0.181
AGGGTAGA	0.135
AGTAAACC	0.177
AGCGGTTC	0.164
GCAAGGTA	0.265
AGAGACCA	0.121

Sequence	PBM E-score
GAGACAAA	-0.173
GCATGGAA	-0.169
GTTATATA	0.359
ACCTTTAC	0.307
GACTAGAC	-0.101
ACAAAAAC	0.182
CCTTAGAA	0.211
ACCGTAAC	0.331
ACACTCAA	0.139
AATTAATA	0.332
ATTAACCG	0.331
ATTTTGAC	0.203
ATTTGTCC	-0.0674
CCTACCTC	0.125
AATAACAT	0.0801
GACCCGAA	0.175
ACCCACAG	0.2
AAAGGGGT	0.32
CAAAGGTC	0.314
CACCTCTA	0.22
ACAGATCT	-0.0411
ACCCTGCG	0.422
ACCGCAAA	0.205
CTGCGCAC	-0.0749
GCGGGTAA	0.106

Sequence	PBM E-score
ACCCCTTG	0.279
CCCCTCGA	0.169
AGCGACGC	-0.162
TCCAAGAA	-0.0864
GGTTATAC	0.461
ACAACCGT	0.0867
ACCCATTG	0.166
CTAGGTAC	0.115
AGAACCAC	0.285
AGCCCTTG	-0.0802
GAGTTAAC	0.00603
GTACTGAA	0.317
ATAGGTGA	0.0727
ACCCTTCT	0.272
ATTTAACG	0.023
CCCTCTCA	-0.23
GAGCGCCA	-0.291
CATAACCG	0.395
GCTGGTGA	0.0777
GATTAACC	0.173
AAAACCAT	0.283
AAGTATGT	-0.00136
TAGTGCCA	-0.18
ACCCTTAC	0.29
AAGATGCA	0.0988

Sequence	PBM E-score
GAATGGTA	0.202
CACCTTAG	0.245
CCGGGGTC	0.348
AACCTCCT	0.158
CAGGGGTA	0.286
ACCTTTTC	0.254
ACTGCTAG	-0.269
GACAAACC	0.124
ACTATGGA	-0.0878
AGGTTAAC	0.405
CGTTACTA	0.0809
GGACCTCC	-0.134
ATGGTCAC	0.312
GGGTGACC	0.385
AGAGTAAC	0.108
TACCTAGA	0.163
ATGCAGTG	-0.0561
GTTTGGAA	0.116
ACGGGTTG	0.158
ACCCGAAT	0.254
ACCCTGAC	0.335
GACCCCTC	0.138
AATAAGAA	0.208
CGGTCACC	0.276
GAGCTGAC	0.122

Sequence	PBM E-score
CGACGCTC	0.0879
AACAGCGG	-0.195
TGTCATAA	0.184
AATAGACG	-0.163
AGAGAAAC	-0.0339
GCCCTCTA	-0.245
AATAGGGA	-0.0102
AAGCACAA	0.154
ACCCTTCA	0.341
CAACCTTA	0.286
CCAAGTTA	0.0627
ACCATTAA	0.348
GCACCAAC	-0.00297
AACCCTTG	0.444
ACCCTTAA	0.443
CATGCCAC	-0.227
GCGGGGTA	0.293
CGGGGTCA	0.332
AGGCCCAA	-0.0071
CCCATTAA	-0.0317
AAGGTCAA	0.279
AGGGGCAG	-0.186
GAGAGCAC	-0.00012
CGGGCCAC	0.125
